Rows were chosen to be rich in hits. Some 9.2% of all compounds tested hit in one or more screens of this group.
HTT aggregate: mutant huntingtin aggregation inhibition. PC12 HttQ103-GFP aggregates, Acumen cytometry, 40 h. Potency, µM (highest dose often 46.1 µM), hits mostly inhibitors. hit rate 1.1% among 220,000. AID 1688; active = well fitted curve in the direction sought with a large enough effect; inconclusive = small, poorly fitted or top-dose-only effect, or another doubt; inactive = no such curve, though single readings can be large; an effect the other way counts as inactive or inconclusive; also: nearly all actives have a fitted effect of over 60% in size
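Steps: seed 1500 PC12 HTTQ103-GFP cells/well; add tebufenozide, 100 nM final; add compound titration; add ATPLite reagent; quantify GFP aggregates by laser scanning cytometry.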
ALDH1A1 block: ALDH1A1 (human) enzyme inhibition; P00352; Purified ALDH1A1, NADH fluorescence, propionaldehyde substrate; Potency, µM (top dose mostly 75.3 µM), hits mostly inhibitors; hit rate 7.3% among 220,000; AID 1030
KDM4E inh: blocks human JMJD2E demethylase activity; hit rate 1.6% among 230,000; Potency, µM (top dose mostly 57.1 µM), actives largely listed as inhibitors; AID 2147; B2RXH2; JMJD2E catalytic domain, FDH-coupled NADH fluorescence (FDH is formaldehyde dehydrogenase); also: nearly all actives have a fitted effect of over 50% in size
Target sequence (B2RXH2 1-337 limits assumed): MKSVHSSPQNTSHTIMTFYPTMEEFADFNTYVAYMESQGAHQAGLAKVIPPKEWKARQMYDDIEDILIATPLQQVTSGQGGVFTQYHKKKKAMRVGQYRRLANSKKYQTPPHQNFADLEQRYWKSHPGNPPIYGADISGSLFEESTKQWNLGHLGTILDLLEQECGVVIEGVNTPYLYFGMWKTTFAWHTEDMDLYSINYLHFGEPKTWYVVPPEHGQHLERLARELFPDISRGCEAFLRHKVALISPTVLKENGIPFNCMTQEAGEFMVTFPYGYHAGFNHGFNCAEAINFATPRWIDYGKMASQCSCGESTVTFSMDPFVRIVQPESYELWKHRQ
HTT cytoprotect: protects HTT-Q103 PC12 cells, measured by ATP; PC12 HTT-Q103 induced, cytoprotection, ATP luminescence, 40 h; Potency, µM (highest dose often 56.4 µM), most hits filed as activators; hit rate 0.14% among 230,000; AID 1471; active = well fitted curve in the direction sought with a large enough effect; inconclusive = small, poorly fitted or top-dose-only effect, or another doubt; inactive = no such curve, though single readings can be large; an effect the other way counts as inactive or inconclusive; also: nearly all actives have a fitted effect of over 45% in size
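Readout: ATPlite luminescence (ATP level). Model: stable PC12, inducible Htt exon1 Q103-GFP. Inducer: tebufenozide, 100 nM final. Compounds: dose series. No G418 in medium.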
HPGD inh: blocks human HPGD enzyme activity; Potency, µM, most hits filed as inhibitors; P15428; purified HPGD, NADH fluorescence kinetic, PGE2 substrate; hit rate 4.3% among 150,000
Target sequence (P15428 whole entry, looked up): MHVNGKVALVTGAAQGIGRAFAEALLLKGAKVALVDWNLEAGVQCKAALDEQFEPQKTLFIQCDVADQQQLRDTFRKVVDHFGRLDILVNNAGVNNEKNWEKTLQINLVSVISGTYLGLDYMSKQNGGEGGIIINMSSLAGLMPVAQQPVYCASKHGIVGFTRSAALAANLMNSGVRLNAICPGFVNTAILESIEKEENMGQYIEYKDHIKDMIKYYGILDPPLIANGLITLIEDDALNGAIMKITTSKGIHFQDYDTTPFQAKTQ
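20 nM HPGD preincubated 15 min at room temperature with compound in 50 mM Tris-HCl pH 8, 0.01% Tween 20. Started with 1 mM NAD+ and 30 uM prostaglandin E2; NADH fluorescence (360/450 nm) read 5 times over 30-s intervals, last minus first.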
Lamin A splicing: changes lamin A minigene splicing in HeLa cells. HeLa LMNA splicing GFP/RFP minigene ratio, 48 h. Potency, µM (top dose mostly 46.1 µM), most hits filed as inhibitors. hit rate 0.01% among 200,000. AID 1487; active = well fitted inhibition curve with a large enough effect in the signal ratio, with a control signal flat, not every such curve was filed as active; inconclusive = small, poorly fitted or top-dose-only effect, or effect the other way, or a change in a side signal; the % refers to the signal ratio
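S3 HeLa cells stably expressing lamin A-EGFP splicing minigene plus DsRed2, 600 cells/well, 48 h compound exposure at 37C. Laser-scanning cytometry; analysed as GFP (500-530 nm)/RFP (575-640 nm) total intensity ratio; 0.5% DMSO vehicle.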
Numbers stand for hits; i = inactive; ? = inconclusive; nt = no result given; [ ] = another dose, or the depositor's remark. Unless noted, calls follow the shape of the dose curve; as a rule, active = well fitted inhibition curve with a large enough effect (not every such curve was filed as active); inconclusive = small, poorly fitted or top-dose-only effect, or another doubt; inactive = no such curve, though single readings can be large or run the other way.

SMILES	HTT aggregate	ALDH1A1 block	KDM4E inh	HTT cytoprotect	HPGD inh	Lamin A splicing
COc1cccc(N/C(N)=N/c2nc(C(F)(F)F)cc(=O)[nH]2)c1	i	i	i	i[10 µM]	i	i
C/C=C(\C)C(=O)NNC(=O)c1sc(-c2ccccc2)nc1C	i[9.22 µM]	i	i	i[10 µM]	nt	nt
Cc1cccc(CNc2ncncc2-c2cccc(C#N)c2)c1	nt	i	?	i	i	i
Cc1nn(-c2ccc(C(=O)Nc3nnc(C4CC4)s3)cc2)c(C)c1Cl	i	i	i	i[10 µM]	i	i
CCCn1c(C)nc2c(NC(C)CN(C)C)nc(C)nc21 (stereo not drawn)	nt	i	i	i	i	nt
N#Cc1ccc(C(=O)Nc2ccc3c(c2)N(C2CCCC2)C(=O)c2ccccc2S3)cc1	nt	nt	nt	nt	nt	i
COC(=O)C(Cc1ccccc1)NC(=O)C(N)CC(=O)O (stereo not drawn)	i	i	i	?	i	nt
CN1CCN(c2ncc3nc(CCc4ccccc4)c(=O)n(C)c3n2)CC1	nt	?	nt	i	nt	i
O=C(c1ccccc1)C(Sc1ncn[nH]1)c1ccccc1 (stereo not drawn)	i	?	?	i[10 µM]	40µM	i
O=C(/C=C/c1ccc(Cl)cc1)NC(=S)Nc1ccc(N2CCOCC2)c(Cl)c1	i	14µM	i	i[10 µM]	nt	i
C/C(Cn1nnc([N+](=O)[O-])n1)=N\NC(=O)c1ccc(O)cc1	i[9.22 µM]	nt	i	i[10 µM]	nt	nt
CN(C)c1ccccc1CN1CCCN(Cc2ccccc2N(C)C)C1c1ccncc1	nt	?	nt	i[10 µM]	i	nt
CCC(=O)N1CCCc2cc(S(=O)(=O)N3CCC(C(=O)NCc4ccc(F)cc4)CC3)ccc21	nt	nt	nt	nt	nt	i
O=C(NC(=S)Nc1ccc(CN2CCOCC2)cc1)c1ccc2c(c1)OCCO2	i[9.22 µM]	nt	i	i[10 µM]	nt	nt
CC1(C)CC(=O)C(N=Nc2ccc(OC(F)F)cc2)=C(O)C1	i	1.4µM	i	i[10 µM]	nt	i
CCN1/C(=C\c2ccc3cc(C)ccc3[n+]2CC)Sc2cc(C)c(C)cc21	0.891µM	?	?	i	nt	i
CCOC(=S)SCC(=O)O	nt	?	nt	i[10 µM]	i	nt
CN(C)c1cc2c(c(N(C)C)c1)C(=O)c1ccccc1C2=O	i	0.708µM	i	i	i	i
Cc1nc2ccccc2c(=O)n1/N=C/c1ccc(N(C)C)cc1	i	16µM	i	i[10 µM]	i	i
CCn1c(=O)c(C(=O)NC(C)C)c(O)c2ccccc21	?	13µM	?	i	i	i
COCCn1c(SCC(=O)N2CCc3ccccc3C2)nc2ccccc2c1=O	i	i	i	i[1.9 µM]	i	i
CCCCN1Cc2c(nc3cc(-c4ccco4)[nH]n3c2=O)C1=O	i[9.22 µM]	?	?	i[10 µM]	nt	nt
CCN1C(=O)[C@@H]2[C@H](C1=O)[C@@H]1C[C@H]3C(=O)N(CC)C(=O)[C@H]3[C@@H]3C1=C(C(=O)N1C(=O)OC(=NCC4CC4)[C@]31C)[C@@H]2C	i[9.22 µM]	nt	i	i[10 µM]	nt	nt
Cc1ccc(C(=O)NC(=S)NNC(=O)c2ccccc2[N+](=O)[O-])cc1	i	22µM	?	i[10 µM]	40µM	?
O=C(NCCCO)/C(=C\c1cn(-c2ccccc2)nc1-c1cccnc1)NC(=O)c1ccccc1	i	1.8µM	i	i[10 µM]	i	i
SMILES	HTT aggregate	ALDH1A1 block	KDM4E inh	HTT cytoprotect	HPGD inh	Lamin A splicing
Oc1cccc2ccc(SSc3ccc4cccc(O)c4n3)nc12	nt	4µM	nt	i[10 µM]	0.56µM	nt
Cc1cccc(N2C(=O)CC(N3CCN(Cc4ccc5c(c4)OCO5)CC3)C2=O)c1 (stereo not drawn)	i	22µM	i	i	i	i
CCOc1ccccc1/C=N/NC(=O)c1cccc(S(=O)(=O)N(CC)CC)c1	?	?	?	i[10 µM]	nt	nt
COc1ccc(Cl)cc1C(Nc1cccnc1)c1ccc2cccnc2c1O (stereo not drawn)	i[9.22 µM]	?	14µM	i[10 µM]	nt	nt
CNC(=O)C1(C)C=CCN1C(=O)OC (stereo not drawn)	nt	i	i	i	i	nt
C=CCNC(=O)c1ccc2nccnc2c1	i	i	i	i[10 µM]	15.8µM	i
CCCOc1ccc(/C=C/c2[nH]c(=O)[nH]c(=O)c2[N+](=O)[O-])cc1OCC	i[9.22 µM]	nt	i	i[10 µM]	nt	nt
COC(=O)C1=C(C(=O)OC)[C@@H]2N(C)c3ccc(OC)cc3[C@@]23C[C@@H](C(=O)OC)N(C(=O)c2cc(C)oc2C)C3=N1	nt	i[13.5 µM]	i[11.4 µM]	i[10 µM]	i	?
COc1ccc(/C=C/c2cc(OC)c(OC)cc2CC[N+](C)(C)C)cc1	nt	i	?	i	?	nt
COc1ccc2nc(SCC(=O)Nc3ccc(S(=O)(=O)Nc4onc(C)c4C)cc3)[nH]c2c1	i	?	i	?	18µM	i
Cc1ccc(S(=O)(=O)NCC(=O)N(CC(=O)NCC2CCCO2)Cc2ccco2)cc1 (stereo not drawn)	i[9.22 µM]	18µM	i	i[10 µM]	nt	i
CCOc1cc(C=O)ccc1OCCSc1ccc(C)cc1	i	?	i	i[10 µM]	17.8µM	i
Cc1nc(-c2ccccc2)sc1CCNC(=O)C(=O)Nc1ccc(F)c(Cl)c1	nt	nt	nt	nt	nt	i
CN(C)c1ccc(C(=O)N2CCCC2)cc1	i	?	i	i	nt	i
Cc1cc(C)c(S(=O)(=O)NCC(c2ccco2)S(=O)(=O)c2cccs2)c(C)c1 (stereo not drawn)	nt	nt	nt	nt	nt	i
O=S(=O)(Nc1ccc(S(=O)(=O)N2CCCCC2)cc1)c1ccc(Br)s1	?	1.41µM	i	i	i	i
CCOc1cc(CNCc2ccncc2)cc(Br)c1OCc1ccccc1F	10µM	i	i	i	i	i
CN(C)c1ccc(C(=S)N2CCOCC2)cc1	i	?	i	i	i	i
CCOC(=O)c1c(NC(=O)Cn2cnc([N+](=O)[O-])n2)sc2c1CCC(C)C2 (stereo not drawn)	i	i	i	i	i	i[0.0737 µM]
Cc1cc(/C=C2/NC(=O)NC2=O)c(C)n1-c1ccccn1	i	i	25.1µM	i[0.074 µM]	i	i
CC(C)N(C(=O)COC(=O)[C@@H]1CC(O)CN1S(=O)(=O)c1ccc(C(C)(C)C)cc1)C(C)C (stereo partly drawn)	i	8.9µM	i	i	nt	i
Cc1nc(SCC(=O)c2cccs2)c2oc3ccccc3c2n1	i	i	i	i	13µM	?
NC(CCC(=O)NCS(=O)(=O)O)C(=O)O (stereo not drawn)	nt	i	i	i	i	i
Cc1ccc(Nc2nc(N)nc(CC#N)n2)cc1	6.3µM	i	i	i	i	i
CCCc1c(C)nc2ccc(OC)cc2c1SCCC(=O)O	i	i	i	i[10 µM]	?	i
O=C1CC(N2CCOCC2)C(=O)N1c1cc(Cl)cc(Cl)c1 (stereo not drawn)	i	3.16µM	i	i	i	i
CCOc1cc(CNC(=O)Cn2c(=O)c3cccn3c3ccc(F)cc32)cc(OCC)c1OCC	nt	nt	nt	nt	nt	i
O=C(CCc1ccc(O)cc1)N/N=C/c1coc2ccccc2c1=O	i[9.22 µM]	nt	i	i[10 µM]	nt	nt
Cc1ccc2nc(NC(=S)NC(=O)c3ccc(OC(C)C)cc3)sc2c1	?	18.9µM	i	i	10µM	?
